Laboratory results reported in PubChem BioAssay AID651768 (National Center for Advancing Translational Sciences (NCATS), 2012).
The whole screen tested about 360,000 compounds, of which about 1,700 (0.47%) were called active. A call without a number means that no potency is given here. Not shown: some 2% with an inconclusive outcome. The sample holds actives, similar compounds and a random draw of the others, so the mix is not that of the screen. Calls come from the whole dose curve; as a rule, active = well fitted inhibition curve with a large enough effect; inconclusive = small, poorly fitted or top-dose-only effect; inactive = no such curve, though single readings can be large or run the other way.

These molecules were tested against Bifunctional 3'-5' exonuclease/ATP-dependent helicase WRN (Homo sapiens) (UniProt Q14191) (assay: qHTS for Inhibitors of WRN Helicase). Settings: WRN helicase unwinding, fluorescent forked duplex, kinetic; series mostly up to 114 µM.
Text: Inhibition of DNA repair is proposed as a strategy for combating cancer. Synthetic lethality is an approach that exploits preexisting DNA repair deficiencies in certain tumors to develop inhibitors of DNA repair pathways that compensate for the tumor-associated DNA repair deficiency. Because helicases play critical roles in the DNA damage response and in DNA repair, particularly in actively dividing and replicating cells, characterization of synthetic lethal relationships of DNA helicases may be of value in developing improved anticancer treatment strategies; moreover, small molecules that specifically target a given DNA helicase may be useful for understanding its role in cellular nucleic acid metabolism. The goal of this project is to identify small molecule, non-covalent chemical inhibitors of the Werner syndrome (WS) helicase (WRN), which plays an important role in cell proliferation, the replication stress response, and DNA repair. […] The WRN gene product that is defective in the chromosomal instability disorder has DNA helicase and exonuclease activities and interacts with a number of nuclear proteins to maintain genomic stability. We will employ an optimized high-throughput screening assay that utilizes a fluorescence intensity modulation scheme with a fluorophore and quencher positioned near one another within a duplex deoxyoligonucleotide that contains a single forked structure. After a high-throughput screen of the ~350,000-member Molecular Libraries Small Molecule Repository (MLSMR) collection, followed by data analysis and hit selection, a panel of confirmatory, as well as secondary and ternary, assays will be employed to identify high-confidence WRN inhibitors. Structure-activity relationships will be investigated for the top candidate inhibitor series through medchem expansion. These are the results of the primary screening campaign against the MLSMR. NIH Chemical Genomics Center [NCGC] NIH Molecular Libraries Probe Centers Network [MLPCN] MLPCN Grant: MH096530 Assay Submitter (PI): Robert Brosh, National Institute of Aging
Three muL of reagents (buffer in columns 3 and 4 as negative controls; WRN at 20 nM final concentration in columns 1 and 2 as positive controls; columns 5-48 as test reactions) will be dispensed into a 1536-well Greiner black plate via solenoid-valve based nanoliter dispensers. Compounds (23 nL each in columns 5-48) and control (23 nL each in column 2 as dose-response) will be transferred via a Kalypsys pintool equipped with a 1536-pin array. Plates will be incubated for 15 min at room temperature, and then 1 µL of substrate (100 nM forked duplex oligonucleotide and 2 mM ATP final concentrations) will be added to start reaction, and plate will be transferred into a ViewLux high-throughput CCD imager where reaction progress is measured in kinetic mode using standard red-fluorescence optics (excitation filter 525 nm, emission filter 598 nm).
Note: nearly all actives have a fitted effect of over 55% in size.
Potency is the fitted concentration of half-maximal effect.

Sequence of Bifunctional 3'-5' exonuclease/ATP-dependent helicase WRN (Homo sapiens) (Q14191 whole entry, looked up): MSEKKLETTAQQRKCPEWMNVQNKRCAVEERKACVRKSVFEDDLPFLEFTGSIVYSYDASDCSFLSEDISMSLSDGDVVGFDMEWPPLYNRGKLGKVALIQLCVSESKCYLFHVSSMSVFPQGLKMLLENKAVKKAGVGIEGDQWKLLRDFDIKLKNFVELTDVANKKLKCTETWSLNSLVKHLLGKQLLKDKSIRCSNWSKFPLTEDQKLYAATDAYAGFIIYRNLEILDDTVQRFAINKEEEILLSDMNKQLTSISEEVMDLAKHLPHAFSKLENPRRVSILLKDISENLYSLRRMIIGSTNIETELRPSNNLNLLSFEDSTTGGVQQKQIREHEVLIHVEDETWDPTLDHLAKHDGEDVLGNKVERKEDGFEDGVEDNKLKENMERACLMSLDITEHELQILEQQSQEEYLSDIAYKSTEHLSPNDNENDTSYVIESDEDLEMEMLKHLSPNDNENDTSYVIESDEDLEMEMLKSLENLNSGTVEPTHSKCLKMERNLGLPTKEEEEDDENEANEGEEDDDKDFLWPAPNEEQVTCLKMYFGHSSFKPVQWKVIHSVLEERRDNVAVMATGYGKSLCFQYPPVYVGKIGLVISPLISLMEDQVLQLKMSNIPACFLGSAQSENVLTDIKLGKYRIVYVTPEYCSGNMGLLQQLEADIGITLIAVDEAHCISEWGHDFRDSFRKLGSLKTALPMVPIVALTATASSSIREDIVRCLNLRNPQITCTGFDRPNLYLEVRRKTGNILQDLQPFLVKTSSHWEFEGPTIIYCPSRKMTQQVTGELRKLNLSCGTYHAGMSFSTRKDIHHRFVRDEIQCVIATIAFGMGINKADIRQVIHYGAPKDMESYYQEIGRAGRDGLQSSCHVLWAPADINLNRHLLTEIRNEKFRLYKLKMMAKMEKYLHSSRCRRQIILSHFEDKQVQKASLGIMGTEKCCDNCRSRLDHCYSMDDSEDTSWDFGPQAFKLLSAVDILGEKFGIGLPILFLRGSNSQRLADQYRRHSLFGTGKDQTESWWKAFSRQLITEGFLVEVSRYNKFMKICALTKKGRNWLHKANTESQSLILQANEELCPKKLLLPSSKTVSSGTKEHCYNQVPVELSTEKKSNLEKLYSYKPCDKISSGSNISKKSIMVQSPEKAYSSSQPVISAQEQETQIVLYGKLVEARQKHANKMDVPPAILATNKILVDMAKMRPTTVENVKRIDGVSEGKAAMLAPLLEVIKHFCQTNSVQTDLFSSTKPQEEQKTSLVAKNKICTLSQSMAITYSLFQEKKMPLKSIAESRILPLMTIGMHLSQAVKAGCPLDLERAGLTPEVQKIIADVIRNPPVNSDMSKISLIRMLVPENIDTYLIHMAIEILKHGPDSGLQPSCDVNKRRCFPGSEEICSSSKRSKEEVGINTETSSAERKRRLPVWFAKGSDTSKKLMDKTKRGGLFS

Structure (SMILES) | Potency
CCc1nnc(NC(=O)c2cc(S(=O)(=O)N3CCCCC3)ccc2C)s1 | inactive
O=C(O)CSC(NC(=O)c1cccnc1)(C(F)(F)F)C(F)(F)F | inactive
O=C(CSC(=S)N1CCOCC1)c1cc(Br)cc(Br)c1O | 56.2 µM (active)
COc1ccc(OC)c(NC(=O)C2(C)CCN2C(=O)Cc2ccccc2)c1 (stereo not given) | inactive
CCCCCCCNc1nc(Cl)nc(NCCO)n1 | inactive
COc1ccc(CS(=O)/C(Cl)=C(/Cl)C(=O)Nc2ccc(OC)nc2)cc1 (stereo not given) | 17.8 µM (active)
S=c1[nH]nc(-c2cc(-c3ccccc3)n[nH]2)n1/N=C/c1c2ccccc2cc2ccccc12 | 50.1 µM (active)
CCC(=O)Nc1c(C)n[nH]c1C | inactive
C=CS(=O)c1sc(Cl)c(N2CCOCC2)c1[N+](=O)[O-] (stereo not given) | 31.6 µM (active)
Cc1cc(C)nc(S/C=C/C(=O)c2ccccc2)n1 | inactive
Cc1ccnc(-n2sc3ccccc3c2=O)n1 | 31.6 µM (active)
Cc1cc2nc3n(c2cc1C)CC1CC(C(=O)NCCC(C)C)N(C)C31 (stereo not given) | inactive
Cc1nnc(SCC(=O)Nc2ncc3c(n2)CC(C)(C)CC3=O)s1 | inactive
O=C(Cc1ccc([N+](=O)[O-])cc1)N/N=C/c1ccco1 | inactive
N#CCSc1ccccc1NC(=O)CN1C(=O)NC(CCc2ccccc2)C1=O (stereo not given) | inactive
COCCNC(=O)CSc1nc(N)c(NC(=O)c2ccco2)c(=O)[nH]1 | inactive
CCc1nnc(NC(=O)c2ccco2)s1 | inactive
O=C(N/N=C/c1ccco1)c1ccc(C(=O)N/N=C/c2ccco2)o1 | 39.8 µM (active)
c1ccc(CSc2nnc(-c3ccco3)c(-c3ccco3)n2)cc1 | 28.2 µM (active)
C=C1C(=O)OC2C1CCC(C)=CCCC1(C)OC21 (stereo not given) | inactive
CC(=O)Nc1ccc(S(=O)(=O)NCC(=O)OCc2cc(=O)oc3ccc4ccccc4c23)cc1 | inactive
CCN1CCC2(CC1)N=C(c1ccc(F)cc1)C(=S)N2C(=O)c1ccc(C)cc1 | inactive
CC1CCCN(CCCNC(=O)CN2C(=O)COc3ccc(S(=O)(=O)N4CCOCC4)cc32)C1 (stereo not given) | inactive
CCOC(=O)c1sc2nc(CSCC(=O)OCc3ccc(C(=O)OC)o3)[nH]c(=O)c2c1C | inactive
CCc1ccccc1NC(=O)CN(c1ccc(OC)cc1OC)S(=O)(=O)c1ccccc1[N+](=O)[O-] | inactive

Structure (SMILES) | Potency
CC(C)C1N=C2c3ccccc3N=C(SCC(=O)c3ccc(O)c(O)c3)N2C1=O (stereo not given) | 17.8 µM (active)
O=C(c1cc2cc(Br)cc(Br)c2oc1=O)N1CCOCC1 | inactive
CCN(CC)CCNCC(=O)Nc1ccc(Oc2ccccc2)cc1 | inactive
N#Cc1ccc(OCC(=O)NC(=O)NC2CCS(=O)(=O)C2)cc1 (stereo not given) | inactive
Cn1cnnc1SCC(=O)Nc1ccc(N2CCOCC2)cc1 | inactive
CC1CN(C(=O)c2ccccc2NS(=O)(=O)c2cccc([N+](=O)[O-])c2)CC(C)O1 (stereo not given) | inactive
Cc1ccc(Cc2cnc(N)s2)o1 | 44.7 µM (active)
O=C(N/N=C/c1ccco1)c1ccc(NC(=O)C2CC2)cc1 | inactive
O=C(CCN1CCc2ccccc2C(O)(c2ccccc2)C1)c1ccc2c(c1)OCCO2 (stereo not given) | 31.6 µM (active)
COc1ccccc1C(CNC(=O)c1cccc(NS(=O)(=O)c2ccc(Br)cc2)c1)N(C)C (stereo not given) | inactive
COc1ccc(S(=O)(=O)N2CCC(C(=O)OCC(=O)c3ccccc3)CC2)cc1[N+](=O)[O-] | inactive
Cc1ccc(CCC(=O)Nc2ncc(Cc3cc(Cl)ccc3Cl)s2)o1 | inactive
CN(C)c1nc(Nc2ccc(Cl)c(Cl)c2)nc(N(C)C)n1 | 79.4 µM (active)
Cc1ccccc1-n1nc(C)c2c1N=C1C(Cl)=CC(Cl)=CN1C2c1ccc(C(=O)O)cc1 (stereo not given) | inactive
C[C@H]1CN([C@@H](C)CO)C(=O)CCCn2nncc2CO[C@@H]1CN(C)S(=O)(=O)c1cccc(C#N)c1 | inactive
NCCN1CCN2C(=O)CN(C(=O)c3ccccc3)CC12 (stereo not given) | inactive
COc1cccc(NCCC(=O)c2cccc([N+](=O)[O-])c2)c1 | inactive
CSc1nnc(C2CCCN(CC(=O)Nc3ccccc3N3CCOCC3)C2)n1C(C)C (stereo not given) | inactive
CC1=CC2=NC(=O)CC(C)(C(=O)N(CC(=O)NC(C)(C)C)Cc3ccccc3)N2C=C1 (stereo not given) | inactive
Cc1sc2nc(CSCC(=O)Nc3c(Cl)cccc3Cl)[nH]c(=O)c2c1C | inactive
COc1ccc(Cl)cc1NC(=O)CCS(=O)(=O)c1ccc(Br)cc1 | 44.7 µM (active)
O=C1Nc2ccc(Br)cc2/C1=N/N=C/C1=C(N2CCOCC2)C(=C\c2ccccc2)/CC1 | inactive
CN(CCOc1ccc(CC2SC(=O)NC2=O)cc1)c1ccccn1 (stereo not given) | inactive
CC(C)NC(=S)Nc1cccc2cnccc12 | inactive
CC1(c2cccc(N)c2)OCCO1 | inactive
